Records with an inconclusive call do not appear. The source made the active and inactive calls. Unless noted, the call rests on the fitted dose curve; in most records, active means well fitted curve in the direction sought with a large enough effect in the repeat runs; inconclusive means weak or mixed curves; inactive means no such curve, though single readings can be large; an effect the other way counts as inactive or inconclusive.
Legend:
[1] = A CellTox Green Cytotoxicity Assay to monitor cytotoxicity in HepG2 cells - 8 hour (AID 1224890); further: nearly all actives have a fitted effect of over 45% in size
How it was run: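 HepG2 cells were seeded together with the CellTox Green dye at 600 cells/well, left 5 h at 37 C/5% CO2, then given compounds in DMSO. Fluorescence from dye bound to dead-cell DNA was read repeatedly over 40 h of treatment at 37 C.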

[2] = qHTS assay to identify small molecule antagonists of the estrogen receptor alpha (ER-alpha) signaling pathway using the BG1 cell line in the presence of 0.1 nM 17-beta-estradiol - cell viability counter screen (AID 1259241); further: nearly all actives have a fitted effect of over 40% in size
How it was run: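 Viability in VM7Luc4E2 cells after 22 hr compound exposure under 0.1 nM 17beta-estradiol stimulation, by CellTiter-Fluor.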

[3] = qHTS assay to identify small molecule antagonists of the androgen receptor (AR) signaling pathway using the MDA cell line in the presence of 0.5 nM R1881 - cell viability counter screen (AID 1259242); further: nearly all actives have a fitted effect of over 45% in size
How it was run: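 MDA-kb2 cells (human breast carcinoma, stably carrying MMTV-luciferase reporter) were exposed to compounds with 0.5 nM R1881 (final) for 16 hr at 37C, 0% CO2; viability then read as live-cell protease fluorescence (CellTiter-Fluor, 30 min) in the same wells.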

[4] = molecular target: Estrogen receptor (Homo sapiens) (UniProt P03372); assay: qHTS assay to identify small molecule antagonists of the estrogen receptor alpha (ER-alpha) signaling pathway using the BG1 cell line in the presence of 0.1 nM 17-beta-estradiol (AID 1259244); further: nearly all actives have a fitted effect of over 50% in size
Sequence of Estrogen receptor (Homo sapiens) (P03372 whole entry, looked up): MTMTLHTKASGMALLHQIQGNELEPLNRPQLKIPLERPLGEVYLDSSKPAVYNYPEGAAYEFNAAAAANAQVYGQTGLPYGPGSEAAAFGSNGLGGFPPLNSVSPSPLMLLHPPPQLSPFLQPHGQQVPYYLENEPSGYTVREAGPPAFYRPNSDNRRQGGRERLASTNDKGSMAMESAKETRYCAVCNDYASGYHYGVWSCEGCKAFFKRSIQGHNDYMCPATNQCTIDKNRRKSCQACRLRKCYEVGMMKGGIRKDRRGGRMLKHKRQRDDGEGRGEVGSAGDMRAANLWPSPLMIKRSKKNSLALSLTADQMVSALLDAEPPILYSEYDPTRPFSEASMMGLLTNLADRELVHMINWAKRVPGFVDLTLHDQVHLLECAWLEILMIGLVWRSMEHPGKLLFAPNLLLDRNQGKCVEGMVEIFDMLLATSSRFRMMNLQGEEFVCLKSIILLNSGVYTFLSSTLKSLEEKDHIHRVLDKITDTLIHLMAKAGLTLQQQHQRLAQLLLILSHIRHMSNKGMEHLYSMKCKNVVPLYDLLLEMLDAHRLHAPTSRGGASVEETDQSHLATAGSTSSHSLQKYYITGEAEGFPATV
How it was run: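 VM7Luc4E2 cells (endogenous full-length ER-alpha, stable 4xERE-luciferase) were grown 5 days in phenol red-free medium with charcoal-stripped FBS, then exposed 22 h at 37C to compounds plus 0.1 nM (final) 17beta-estradiol; ONE-Glo luminescence read-out.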

[5] = qHTS assay to identify small molecule HDAC inhibitors (AID 1259364); further: top concentration of the series differs between compounds; nearly all actives have a fitted effect of over 45% in size
How it was run: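 Wild-type HCT-116 cells were plated overnight, exposed to compounds for 2 h at 37 °C, then given HDAC-Glo class I/II luminogenic reagent for 30 min at room temperature before luminescence was read.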

[6] = qHTS assay to identify small molecule HDAC inhibitors - cell viability counter screen (AID 1259365); further: series mostly up to about 92 µM; nearly all actives have a fitted effect of over 50% in size
How it was run: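 Cytotoxicity was gauged in wild-type HCT-116 cells after a brief 2hr treatment with DMSO-dissolved compounds at 37C and 5% CO2, using CellTiter-Glo luminescence developed for 30min at room temperature.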

[7] = qHTS assay to identify small molecule antagonists of the sonic hedgehog signaling (Shh) pathway - cell viability counter screen (AID 1259367); further: nearly all actives have a fitted effect of over 55% in size
How it was run: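 Cells: 3T3 Gli1-Luc, 2,000/well, 4 hr pre-incubation. Compounds in DMSO, then conditioned medium. Incubation 24 hr, 37C, 5% CO2. CellTiter-Fluor at 23 hr, 1 hr, fluorescence.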

[8] = qHTS assay to identify small molecule agonists of the sonic hedgehog signaling (Shh) pathway (AID 1259368; calls by dose curve; further: series mostly up to about 92 µM; nearly all actives have a fitted effect of over 15% in size)
How it was run: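 NIH/3T3-derived 3T3Gli1-Luc cells carrying a stably integrated Gli1 response element–firefly luciferase reporter were plated, left 4 hr at 37 C, then given compounds in DMSO for 24 hr. Luminescence was read 30 min after adding luciferase reagent.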

[9] = molecular target: Estrogen receptor beta (Homo sapiens) (UniProt Q92731); assay: qHTS assay to identify small molecule agonists of the estrogen receptor beta (ER-beta) signaling pathway (AID 1259377; active means well fitted activation curve with a large enough effect in the signal ratio in the repeat runs, not every such curve was filed as active; the % refers to the signal ratio)
Sequence of Estrogen receptor beta (Homo sapiens) (Q92731 whole entry, looked up): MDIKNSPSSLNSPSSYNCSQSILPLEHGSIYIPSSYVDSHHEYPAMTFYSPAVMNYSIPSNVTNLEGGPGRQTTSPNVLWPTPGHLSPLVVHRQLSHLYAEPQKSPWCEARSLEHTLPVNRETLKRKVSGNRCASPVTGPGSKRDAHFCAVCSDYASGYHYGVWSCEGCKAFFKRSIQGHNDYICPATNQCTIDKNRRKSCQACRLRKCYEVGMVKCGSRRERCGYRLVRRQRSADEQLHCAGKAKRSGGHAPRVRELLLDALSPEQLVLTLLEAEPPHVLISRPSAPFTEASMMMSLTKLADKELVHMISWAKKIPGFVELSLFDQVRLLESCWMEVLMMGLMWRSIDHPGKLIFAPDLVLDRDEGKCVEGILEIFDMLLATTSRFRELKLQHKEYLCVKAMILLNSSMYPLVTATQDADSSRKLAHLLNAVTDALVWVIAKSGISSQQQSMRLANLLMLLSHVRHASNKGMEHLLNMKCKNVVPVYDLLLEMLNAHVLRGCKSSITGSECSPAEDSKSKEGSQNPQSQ
How it was run: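 Measured by fluorescence intensity from a B/G FRET beta-lactamase substrate (2 h, room temperature) in ER-beta-UAS-bla HEK293T cells treated with DMSO-dissolved compounds for 16 hr at 37C and 5% CO2.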

[10] = molecular target: Estrogen receptor beta (Homo sapiens) (UniProt Q92731); assay: qHTS assay to identify small molecule antagonists of the estrogen receptor beta (ER-beta) signaling pathway (AID 1259378; active means well fitted inhibition curve with a large enough effect in the signal ratio in the repeat runs, not every such curve was filed as active; the % refers to the signal ratio)
How it was run: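 Antagonist mode: compounds added to beta-lactamase reporter HEK293T ER-beta-UAS cells stimulated with E2 (1nM final), 16 hr at 37C. LiveBLAzer B/G FRET substrate, 2 hours room temperature, fluorescence read-out.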

[11] = qHTS assay to identify small molecule agonists of the androgen receptor (AR) signaling pathway in the presence of an antagonist - cell viability counter screen (AID 1259379); further: series mostly up to about 92 µM; nearly all actives have a fitted effect of over 25% in size
How it was run: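 MDA-kb2 human breast carcinoma cells (stable MMTV-luciferase, AR/GR responsive) were seeded 3,000 cells/well, pre-incubated 5 hr at 37C without CO2, then given 3.0uM nilutamide and compounds at 15 concentrations for 16 hr. Viability was read by CellTiter-Fluor fluorescence.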

[12] = qHTS assay to identify small molecule agonists of the estrogen receptor beta (ER-beta) signaling pathway - cell viability counter screen (AID 1259380); further: nearly all actives have a fitted effect of over 30% in size
How it was run: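 ER-beta-UAS-bla HEK293T cells in medium with 2% charcoal-stripped FBS were preincubated 6 hr at 37C, dosed with compound in DMSO for 16 hr, then after the bla read, CellTiter-Glo was added for 30 min at room temperature; luminescence recorded.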

[13] = qHTS assay to identify small molecule antagonists of the estrogen receptor beta (ER-beta) signaling pathway - cell viability counter screen (AID 1259382);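 further: HEK293T cells carrying ER-beta-UAS-bla reporter stimulated with estradiol; series mostly up to about 92 µM; nearly all actives have a fitted effect of over 55% in size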
How it was run: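 ER-beta-UAS-bla HEK293T cells (2,000/well, 2% charcoal-stripped FBS) were pre-incubated 6 hr at 37C, then given compound plus 1nM final 17-beta-estradiol for 16 hr. Viability was read in the same wells by CellTiter-Glo luminescence after 30 min at room temperature.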

[14] = molecular target: Estrogen receptor (Homo sapiens) (UniProt P03372); assay: qHTS assay to identify small molecule agonists of the estrogen receptor alpha (ER-alpha) signaling pathway in the presence of an antagonist (AID 1259383; calls by dose curve; further: top concentration of the series differs between compounds; nearly all actives have a fitted effect of over 15% in size)
How it was run: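 VM7Luc4E2 cells (endogenous full-length ER-alpha, 4×ERE-luciferase) were precultured 5 days in phenol red-free medium with 10% charcoal-stripped FBS, given 10.0nM ICI-182,780 (final), then treated with compounds at 15 concentrations for 22hr at 37C; luminescence read with ONE-Glo.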

[15] = qHTS assay to identify small molecule agonists of the sonic hedgehog signaling (Shh) pathway - cell viability counter screen (AID 1259366); further: nearly all actives have a fitted effect of over 50% in size
How it was run: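 Stable Gli1-Luc NIH/3T3 clone, 2,000 cells/well. Compound exposure 24hr at 37C. Read-out: CellTiter-Fluor fluorescence.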

[16] = qHTS assay to identify small molecule antagonists of the sonic hedgehog signaling (Shh) pathway (AID 1259369; calls by dose curve; further: nearly all actives have a fitted effect of over 45% in size)
How it was run: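 NIH/3T3-derived 3T3Gli1-Luc cells with stably integrated Gli1-Luc reporter were preincubated 4hr at 37 C, then given compounds in DMSO plus Shh conditioned medium and incubated 24hr. Firefly luciferase luminescence read after 30min reagent at room temperature.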

[17] = molecular target: Androgen receptor (Homo sapiens) (UniProt P10275); assay: qHTS assay to identify small molecule agonists of the androgen receptor (AR) signaling pathway in the presence of an antagonist (AID 1259381; calls by dose curve; further: nearly all actives have a fitted effect of over 15% in size)
Sequence of Androgen receptor (Homo sapiens) (P10275 whole entry, looked up): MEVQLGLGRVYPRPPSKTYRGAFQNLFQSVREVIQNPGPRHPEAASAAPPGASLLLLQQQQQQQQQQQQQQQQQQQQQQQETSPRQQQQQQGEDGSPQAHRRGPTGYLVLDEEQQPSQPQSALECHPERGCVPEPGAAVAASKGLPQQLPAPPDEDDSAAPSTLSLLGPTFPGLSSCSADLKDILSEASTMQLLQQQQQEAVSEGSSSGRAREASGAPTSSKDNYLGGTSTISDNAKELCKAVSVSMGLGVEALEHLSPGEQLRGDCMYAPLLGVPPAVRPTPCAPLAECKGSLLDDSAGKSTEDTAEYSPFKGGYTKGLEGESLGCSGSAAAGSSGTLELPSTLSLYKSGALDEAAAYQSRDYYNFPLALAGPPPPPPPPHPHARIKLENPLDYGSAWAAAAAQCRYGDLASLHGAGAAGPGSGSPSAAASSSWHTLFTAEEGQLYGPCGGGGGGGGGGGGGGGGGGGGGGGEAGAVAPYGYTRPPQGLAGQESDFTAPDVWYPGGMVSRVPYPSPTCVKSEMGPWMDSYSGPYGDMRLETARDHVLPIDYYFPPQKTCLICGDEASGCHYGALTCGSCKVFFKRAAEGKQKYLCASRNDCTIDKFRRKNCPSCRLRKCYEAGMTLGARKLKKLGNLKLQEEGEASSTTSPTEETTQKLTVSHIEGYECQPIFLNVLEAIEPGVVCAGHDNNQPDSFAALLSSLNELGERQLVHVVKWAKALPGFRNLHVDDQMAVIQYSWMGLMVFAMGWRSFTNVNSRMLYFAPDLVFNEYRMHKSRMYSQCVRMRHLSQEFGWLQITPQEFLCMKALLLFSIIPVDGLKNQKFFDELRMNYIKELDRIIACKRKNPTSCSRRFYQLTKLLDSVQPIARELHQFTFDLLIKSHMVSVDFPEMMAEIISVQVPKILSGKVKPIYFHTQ
How it was run: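 MDA-kb2 human breast carcinoma cells carrying an MMTV-luciferase reporter (AR- and GR-responsive) were treated with compounds at 15 concentrations plus 3.0uM final nilutamide for 16hr at 37C without CO2; luminescence was read after ONE-Glo addition.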

[18] = qHTS assay to identify small molecule agonists or antagonists of the thyroid stimulating hormone receptor (TSHR) signaling pathway - wild type cell line counter screen (AID 1259384; calls by dose curve)
How it was run: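 Counter screen in untransfected Hek293: compounds (15-point titration, triplicate) plus phosphodiesterase inhibitor Ro20-1724 added after 18 h plating; 30 min RT. Intracellular cAMP via competitive d2/cryptate immunoassay, 1 h incubation.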

[19] = qHTS assay to identify small molecule phospholipidosis (PLD) inducers (AID 1259344; active means well fitted curve in the direction sought with a large enough effect; an effect the other way counts as inactive or inconclusive)
How it was run: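 Phospholipidosis is scored by imaging LipidTOX-stained pits in HepG2 cells exposed to compound for 24 h at 37 C; pit counts and integrated intensities per well and per cell serve as outputs.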

Measured: Potency

CC(C)OB(OC(C)C)OC(C)C
not listed: [15] | [16] | [17] | [18] | [19]
inactive: all other assays above

O=C(c1ccccc1)c1ccccc1O
not listed: [3] | [4] | [10] | [11] | [14] | [19]
inactive: all other assays above

CCC(C)c1ccccc1O (stereo unspecified)
not listed: [3] | [4] | [10] | [14] | [17] | [19]
inactive: all other assays above

Cc1ncc[nH]1
not listed: [3] | [4] | [10] | [11] | [14] | [15] | [17]
inactive: all other assays above

O=CCc1ccccc1
inactive: [1] | [2] | [5] | [6] | [15] | [7] | [8] | [12] | [13] | [18]

O=C1c2cccc(O)c2C(=O)c2c(O)cccc21
inactive: [1] | [2] | [19] | [6] | [7] | [8] | [10] | [13] | [18]

CN(C)CCN(Cc1cccs1)c1ccccn1
not listed: [3] | [9] | [10] | [17]
inactive: all other assays above

Source: PubChem BioAssay (Tox21)
